Assay results as given in PubChem BioAssay AID493203 (National Center for Advancing Translational Sciences (NCATS), 2011).
Inconclusive results are not listed. Where a call stands in place of a potency, no number is given. The source made the active and inactive calls. The call rests on the fitted dose curve; in most records, active means well fitted activation curve with a large enough effect; inconclusive means small, poorly fitted or top-dose-only effect; inactive means flat fitted curve, though single readings scatter.
Potency means the concentration at half of the fitted maximal effect.

Test: qHTS Assay for NPC1 Promoter Activators: Initial hit validation from the primary screen
Details: Huh7 NPC1 promoter-luciferase reporter, luminescence, 24 h; series mostly up to 46.1 µM
In short: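 Huh7 cells stably carrying NPC1 promoter-luciferase, 1500 cells per well in OP-MEM I with 10% FBS; compounds added after 2 hours and incubated 24 hours at 37C. Luminescence read 10 minutes after Amplite luciferase reagent.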
In the case of `COCCNC(=O)Cn1nc(-c2ccccc2)c2ccccc2c1=O`, the Potency is reported as “inactive”. In the case of `Cc1ccc(N=Cc2sc(O)c3ccccc23)c(C)c1`, the Potency is reported as 1770 nM (active). With `COc1ccc(S(=O)(=O)NC(C(=O)NCCc2ccccn2)C(C)C)cc1` (centres undefined) the Potency was “inactive”. In the case of `COc1ccc(/C=C\c2onc(C)c2S(=O)(=O)N2CCC(C(=O)NCCC(C)C)CC2)cc1`, the Potency is reported as “inactive”. In the case of `COc1ccc(-c2csc(Nc3ncccn3)n2)cc1C`, the Potency is reported as 250 nM (active). For `COc1ccc(/C=C\C(=O)c2c(O)ccc3c(C)cc(=O)oc23)cc1OC`, the Potency was “inactive”. With `Cc1ccc(C#N)c(SCC(=O)Nc2nccs2)n1` the Potency was 1120 nM (active). In the case of `O=C(CN1C(=O)COc2ccc(Cl)cc21)NCC1CCCO1` (centres undefined), the Potency is reported as “inactive”. In the case of `CCOc1ccc(CNC(=O)C2CCCN(S(C)(=O)=O)C2)cc1OC` (centres undefined), the Potency is reported as “inactive”. In the case of `CN(C)/C=N/c1c(C#N)cnn1-c1nc2ccccc2s1`, the Potency is reported as “inactive”. In the case of `Cc1nc(-c2ccc(S(=O)(=O)Oc3ccc(Cl)cc3Cl)s2)cs1`, the Potency is reported as “inactive”. With `COc1ccc(NC(=O)CCCN2C(=O)C(c3ccccc3)Oc3cccnc32)cc1OC` (centres undefined) the Potency was “inactive”. In the case of `CCc1cc(C(=O)Nc2ccccc2)cs1`, the Potency is reported as 2230 nM (active). For `Brc1ccccc1-c1nnc(CSc2nnc3sc4ccccc4n23)o1`, the Potency was “inactive”. With `COC(=O)c1sccc1NC(=S)OC` the Potency was “inactive”. With `CCC(=O)N1c2ccccc2NC2=C(C(=O)CCC2)C1c1ccc(N(C)C)cc1` (centres undefined) the Potency was “inactive”. In the case of `Fc1ccc(-c2nc3nc4ccccc4nc3n2Cc2ccco2)cc1`, the Potency is reported as “inactive”. With `Cc1ccc(NC(=O)NC(=O)c2ccccc2)cc1F` the Potency was 499 nM (active). For `CNC(=O)Cn1nc(C)c2ccccc2c1=O`, the Potency was “inactive”. In the case of `O=C(CCN1C(=O)c2ccccc2C1=O)Nc1ccc(-c2nc3ccccc3s2)cc1`, the Potency is reported as 250 nM (active). For `CC(C)(C)C(=O)N/C(N)=N/c1nc2ccccc2o1`, the Potency was 499 nM (active). For `O=S(=O)(c1cccs1)N1CCN(c2ncccn2)CC1`, the Potency was “inactive”. For `C=CCn1c(C)nnc1SCC(=O)Nc1nccs1`, the Potency was “inactive”. In the case of `COc1ccc(-c2cc(C(=O)Nc3ccccc3F)on2)cc1`, the Potency is reported as 31500 nM (active). With `Cc1ccc(C(=O)NC2CCN(CC(=O)Nc3c(C)cc(C)cc3C)CC2)cc1` the Potency was “inactive”. With `Nc1nc(SCCO)[nH]c(=O)c1NC(=O)c1ccco1` the Potency was “inactive”. With `CCN(C(=O)COC(=O)c1ccc(C=O)cc1)c1c(N)n(Cc2ccccc2)c(=O)[nH]c1=O` the Potency was “inactive”. With `Cc1ccccc1NC(=O)CSc1ccc(-c2cccnc2)nn1` the Potency was “inactive”. In the case of `Cc1ccc(C(=O)NCc2ccc3c(c2)OCO3)cc1C`, the Potency is reported as 31500 nM (active). For `COc1ccc(-c2csc(N(CCCN(C)C)C(=O)c3ccccc3C)n2)cc1`, the Potency was “inactive”. In the case of `COc1ccc(C)cc1N(C(=O)CNC(=O)c1ccco1)C(C(=O)NC1CCCC1)c1cccnc1` (centres undefined), the Potency is reported as “inactive”. In the case of `CCCOC(=O)Cn1cnc2scc(-c3ccc(OC)cc3)c2c1=O`, the Potency is reported as “inactive”. With `Cc1cc(C)c2c(N)c(C(=O)Nc3ccc([N+](=O)[O-])cc3)sc2n1` the Potency was 396 nM (active). For `O=C(NCCSCc1c(F)cccc1Cl)c1ccc(CN2CCOCC2)cc1`, the Potency was “inactive”.
